{
  "source": "PubChem BioAssay (EPA / NIEHS)",
  "note": "Inconclusive results are not listed. Activity calls are given as the source filed them. Rule for the calls: active = hit-call score of the fitted dose curve at least 0.9, where 1 is the maximum; inconclusive = response in the unintended direction; inactive = score below 0.9.",
  "data": [
    {"target": "Hepatocyte nuclear factor 4-alpha (Homo sapiens) (UniProt P41235)", "sequence (P41235 whole entry, looked up)": "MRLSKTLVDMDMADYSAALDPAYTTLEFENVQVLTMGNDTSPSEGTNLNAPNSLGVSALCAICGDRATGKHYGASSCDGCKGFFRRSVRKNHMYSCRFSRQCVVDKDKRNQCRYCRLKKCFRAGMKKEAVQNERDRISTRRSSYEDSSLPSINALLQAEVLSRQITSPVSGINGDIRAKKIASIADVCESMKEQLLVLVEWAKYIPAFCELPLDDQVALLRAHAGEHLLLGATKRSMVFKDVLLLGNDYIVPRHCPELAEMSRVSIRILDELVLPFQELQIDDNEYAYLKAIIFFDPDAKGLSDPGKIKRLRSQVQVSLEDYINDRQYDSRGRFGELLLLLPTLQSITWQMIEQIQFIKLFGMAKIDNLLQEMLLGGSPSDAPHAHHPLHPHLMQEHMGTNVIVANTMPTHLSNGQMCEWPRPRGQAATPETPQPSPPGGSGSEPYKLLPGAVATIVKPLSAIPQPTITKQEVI", "assay": "ATG_HNF4a_TRANS: Attagene TRANS-FACTORIAL HepG2 Assay for human Hepatocyte Nuclear Factor 4 alpha (HNF4a) (AID 2282982)", "details": "HepG2 HNF4a transactivation reporter, mRNA readout", "description": "ATG_TRANS is a cell-based, multiplexed-readout assay that uses HepG2, a human liver cell line, with measurements taken at 24 hours after chemical dosing in a 24-well plate.ATG_HNF4a_TRANS is one of 30 assay component(s) measured or calculated from the ATG_TRANS assay. It is designed to make measurements of mRNA induction, a form of inducible reporter, as detected with fluorescence intensity signals by Reverse transcription polymerase chain reaction (RT-PCR) and Capillary electrophoresis technology.Data from the assay component ATG_HNF4a_TRANS was analyzed into 1 assay endpoint. This assay endpoint, ATG_HNF4a_TRANS, was analyzed in the positive analysis fitting direction relative to DMSO as the negative control and baseline of activity. Using a type of inducible reporter, measures of mRNA for gain-of-signal activity can be used to understand the reporter gene at the transcription factor-level as they relate to the gene HNF4A. Furthermore, this assay endpoint can be referred to as a primary readout, because this assay has produced multiple assay endpoints where this one serves a reporter gene function. To generalize the intended target to other relatable targets, this assay endpoint is annotated to the nuclear receptor intended target family, where the subfamily is orphan.\nHuman liver HepG2 cells are transiently transfected with multiple reporter transcription units (MRTUs) in 6-well plates using FuGene 6 reagent (Roche; 3 ml FuGene/1 mg DNA). The MRTU constructs are regulated by a cis-regulating element (promoter). […] A major difference between the CIS and TRANS system is that in CIS activities of endogenous TFs are measured, whereas the TRANS assay evaluates changes in activities of exogenous, chimeric NR-Gal4 proteins. […] At the end of 24 hour incubation, total RNA was isolated using TriZol reagent (Invitrogen). The isolated RNA is then reverse-transcribed using oligo(dT) primer and Mo-MLV reverse transcriptase (Invitrogen) with DNAse I (Ambion) treatment for 30 min. The one-tenth of the produced cDNA was amplified by PCR using Taq DNA polymerase (Invitrogen) and two reporter sequence-specific primers. The PCR products were fluorescently labeled by primer extension with 6-arboxyfluorescein (6-FAM) 5'-labeled reporter sequence-specific primer (2 min at 95 C, 20 s at 68 C and 10 min at 72 C) and these products were digested with 5U of HpaI (New England Biolabs) for 2h at 37 C. The fragments were purified using Qiaquick PCR columns (Qiagen), analyzed on an ABI 3130xL genetic analyzer (Applied Biosystems) with peak positions identified by using a set of X-rhodamine (ROX)-labeled MapMarker1000 molecular weight standards (BioVentures). The raw capillary electrophoresis data was processed using Attagraph software (Attagene).", "values": [
      {"compound": "CO/N=C(/C1=NOCCO1)c1ccccc1Oc1ncnc(Oc2ccccc2Cl)c1F", "outcome": "inactive"},
      {"compound": "Cn1c(-c2ccccc2)cc(-c2ccccc2)[n+]1C", "outcome": "inactive"},
      {"compound": "CNC(=O)N(C)c1nnc(C(C)(C)C)s1", "outcome": "inactive"},
      {"compound": "CCC(C)n1c(=O)[nH]c(C)c(Br)c1=O", "note": "(stereo not given)", "outcome": "inactive"},
      {"compound": "COP(=S)(OC)Oc1ccc([N+](=O)[O-])c(C)c1", "outcome": "inactive"},
      {"compound": "CCNP(=S)(OC)O/C(C)=C/C(=O)OC(C)C", "note": "(stereo not given)", "outcome": "inactive"},
      {"compound": "Nc1c(Cl)c(Cl)nc(C(=O)O)c1Cl", "outcome": "inactive"},
      {"compound": "CC(C)(C)C(=O)C(Oc1ccc(Cl)cc1)n1cncn1", "note": "(stereo not given)", "outcome": "inactive"},
      {"compound": "CC(C)Nc1nc(Cl)nc(NC(C)C)n1", "outcome": "inactive"},
      {"compound": "CCOc1cc(C(C)(C)C)ccc1C1COC(c2c(F)cccc2F)=N1", "note": "(stereo not given)", "outcome": "inactive"},
      {"compound": "O=C(Nc1ccccc1-c1ccc(Cl)cc1)c1cccnc1Cl", "outcome": "inactive"},
      {"compound": "CSC(=O)c1c(C(F)F)nc(C(F)(F)F)c(C(=O)SC)c1CC(C)C", "outcome": "inactive"},
      {"compound": "CC(C)Oc1cccc(NC(=O)c2ccccc2C(F)(F)F)c1", "outcome": "inactive"},
      {"compound": "CC(C)=CC1C(C(=O)OCc2coc(Cc3ccccc3)c2)C1(C)C", "note": "(stereo not given)", "outcome": "inactive"},
      {"compound": "CCCCOCN(C(=O)CCl)c1c(CC)cccc1CC", "outcome": "inactive"},
      {"compound": "N#CN=C1SCCN1Cc1ccc(Cl)nc1", "outcome": "inactive"},
      {"compound": "CC1(C)C(C(=O)OC(C#N)c2cccc(Oc3ccccc3)c2)C1(C)C", "note": "(stereo not given)", "outcome": "inactive"},
      {"compound": "CS(=O)(=O)c1ccc(C(=O)C2C(=O)CCCC2=O)c([N+](=O)[O-])c1", "outcome": "inactive"},
      {"compound": "COc1cc(Cl)c(OC)cc1Cl", "outcome": "inactive"},
      {"compound": "CCN(CC)c1nc(C)cc(OP(=S)(OC)OC)n1", "outcome": "inactive"},
      {"compound": "Cc1cnc(C2=NC(C)(C(C)C)C(=O)N2)c(C(=O)O)c1", "note": "(stereo not given)", "outcome": "inactive"},
      {"compound": "O=C1C2CC=CCC2C(=O)N1SC(Cl)(Cl)Cl", "note": "(stereo not given)", "outcome": "inactive"},
      {"compound": "N#Cc1c[nH]cc1-c1cccc2c1OC(F)(F)O2", "outcome": "inactive"},
      {"compound": "Cc1cc(C)nc(Nc2ccccc2)n1", "outcome": "inactive"},
      {"compound": "COC(=O)N(C(=O)N1CO[C@@]2(C(=O)OC)Cc3cc(Cl)ccc3C2=N1)c1ccc(OC(F)(F)F)cc1", "outcome": "inactive"},
      {"compound": "COC(=O)c1c(C(F)F)nc(C(F)(F)F)c(C2=NCCS2)c1CC(C)C", "outcome": "inactive"},
      {"compound": "CN=C=S", "outcome": "inactive"},
      {"compound": "CCOc1nc(F)cc2nc(S(=O)(=O)Nc3c(Cl)cccc3Cl)nn12", "outcome": "inactive"},
      {"compound": "CCCC(=NOCC)C1=C(O)CC(CC(C)SCC)CC1=O", "note": "(stereo not given)", "outcome": "inactive"},
      {"compound": "COCc1cnc(C2=NC(C)(C(C)C)C(=O)N2)c(C(=O)O)c1", "note": "(stereo not given)", "outcome": "inactive"},
      {"compound": "O=c1n(Cl)c(=O)n(Cl)c(=O)n1Cl", "outcome": "inactive"},
      {"compound": "CC1(C)C(C=C(Cl)Cl)C1C(=O)OC(C#N)c1cccc(Oc2ccccc2)c1", "note": "(stereo not given)", "outcome": "inactive"},
      {"compound": "CC(C)C1(C)N=C(c2ncccc2C(=O)O)NC1=O", "note": "(stereo not given)", "outcome": "inactive"},
      {"compound": "CCCN(CC)CC1COC2(CCC(C(C)(C)C)CC2)O1", "note": "(stereo not given)", "outcome": "inactive"},
      {"compound": "CCN(CC)C(=O)C(C)Oc1cccc2ccccc12", "note": "(stereo not given)", "outcome": "inactive"},
      {"compound": "CCCCC(C#N)(Cn1cncn1)c1ccc(Cl)cc1", "note": "(stereo not given)", "outcome": "inactive"},
      {"compound": "CCNC(=O)NC(=O)C(C#N)=NOC", "outcome": "inactive"},
      {"compound": "CC1(C)CON(Cc2ccccc2Cl)C1=O", "outcome": "inactive"},
      {"compound": "CCOP(=S)(OCC)Oc1nc(Cl)n(C(C)C)n1", "outcome": "inactive"},
      {"compound": "O=P(O)(O)CCCl", "outcome": "inactive"}
    ]}
  ]
}
